# According to article PMC7862700, “An all-to-all approach to the identification of sequence-specific readers for epigenetic DNA modifications on cytosine”:
# What was measured:
# Test in all cases: DAPPL (digital affinity profiling via proximity ligation, sequencing); 10 mM Tris-HCl pH 7.5, 50 mM NaCl, 1 mM DTT, 4% glycerol, room temperature, 30 min; GST-TFs on glutathione beads, 16-mer random dsDNA library, 0.1% formaldehyde crosslink after washing; high values mean tight binding
# [1] = biological target: T1, FLI1 (Homo sapiens, UniProt Q01543 1-452); conditions: protein: recombinant; tags: N-terminal GST; dsDNA, one strand shown
# T1 sequence: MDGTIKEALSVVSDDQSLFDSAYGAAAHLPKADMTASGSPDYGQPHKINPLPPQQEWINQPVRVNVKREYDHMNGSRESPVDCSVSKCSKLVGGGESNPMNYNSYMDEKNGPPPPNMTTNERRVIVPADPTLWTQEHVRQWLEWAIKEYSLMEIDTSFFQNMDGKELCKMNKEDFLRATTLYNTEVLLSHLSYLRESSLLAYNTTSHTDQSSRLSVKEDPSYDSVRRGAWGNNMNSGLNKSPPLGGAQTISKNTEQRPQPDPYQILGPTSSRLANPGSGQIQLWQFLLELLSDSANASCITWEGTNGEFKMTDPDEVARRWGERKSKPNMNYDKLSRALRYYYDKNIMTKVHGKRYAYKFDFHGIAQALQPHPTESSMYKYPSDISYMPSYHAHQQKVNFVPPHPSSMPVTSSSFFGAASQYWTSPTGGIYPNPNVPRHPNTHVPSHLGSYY
# How it was run: (§1)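 In yeast, human transcription factors were expressed with a GST fusion, then pulled down on glutathione beads and given DNA barcodes. Pooled with a tag-only sample, they were exposed to 200 nmole of a 16-mer random double-stranded DNA library (Tris/NaCl/DTT/glycerol buffer, room temperature, 30 min), washed, crosslinked with 0.1% formaldehyde, proximity-ligated using BsaI/T4 ligase for 1 h at 37 °C, PCR-amplified and read on an Illumina NextSeq500. Each hexamer's frequency of reads for a factor, divided by the matching frequency for the tag-only sample, gives the binding signal.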
# [2] = biological target: T2, ELK1 (Homo sapiens, UniProt P19419 1-428); conditions: protein: recombinant; tags: N-terminal GST; dsDNA, one strand shown
# T2 sequence: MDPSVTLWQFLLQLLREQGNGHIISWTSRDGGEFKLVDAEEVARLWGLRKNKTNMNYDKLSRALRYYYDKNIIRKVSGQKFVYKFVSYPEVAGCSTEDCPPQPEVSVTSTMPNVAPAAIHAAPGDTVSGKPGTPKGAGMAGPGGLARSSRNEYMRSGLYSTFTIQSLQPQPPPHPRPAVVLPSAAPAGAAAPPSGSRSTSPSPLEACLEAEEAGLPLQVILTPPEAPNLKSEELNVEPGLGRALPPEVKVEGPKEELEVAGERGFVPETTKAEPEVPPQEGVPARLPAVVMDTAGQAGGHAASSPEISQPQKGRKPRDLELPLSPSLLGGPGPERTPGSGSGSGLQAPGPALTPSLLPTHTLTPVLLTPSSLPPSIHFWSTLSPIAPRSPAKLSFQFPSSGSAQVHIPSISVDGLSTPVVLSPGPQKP
# How it was run: as §1
# [3] = biological target: T3, GABPA (Homo sapiens, UniProt Q06546 1-454); conditions: protein: recombinant; tags: N-terminal GST; dsDNA, one strand shown
# T3 sequence: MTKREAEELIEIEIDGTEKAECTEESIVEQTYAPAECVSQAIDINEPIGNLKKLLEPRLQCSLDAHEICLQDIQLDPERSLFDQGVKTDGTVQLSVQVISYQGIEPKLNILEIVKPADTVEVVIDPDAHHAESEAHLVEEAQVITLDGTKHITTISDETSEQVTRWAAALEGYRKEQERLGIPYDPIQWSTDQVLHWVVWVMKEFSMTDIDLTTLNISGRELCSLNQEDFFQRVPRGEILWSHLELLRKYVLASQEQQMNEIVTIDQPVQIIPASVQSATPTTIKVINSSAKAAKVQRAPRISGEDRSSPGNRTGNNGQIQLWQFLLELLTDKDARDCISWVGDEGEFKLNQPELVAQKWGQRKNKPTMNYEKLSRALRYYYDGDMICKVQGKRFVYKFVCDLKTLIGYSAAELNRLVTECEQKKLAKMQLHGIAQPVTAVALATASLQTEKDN
# How it was run: as §1
# [4] = biological target: T4, ERG (Homo sapiens, UniProt P11308 1-479); conditions: protein: recombinant; tags: N-terminal GST; dsDNA, one strand shown
# T4 sequence: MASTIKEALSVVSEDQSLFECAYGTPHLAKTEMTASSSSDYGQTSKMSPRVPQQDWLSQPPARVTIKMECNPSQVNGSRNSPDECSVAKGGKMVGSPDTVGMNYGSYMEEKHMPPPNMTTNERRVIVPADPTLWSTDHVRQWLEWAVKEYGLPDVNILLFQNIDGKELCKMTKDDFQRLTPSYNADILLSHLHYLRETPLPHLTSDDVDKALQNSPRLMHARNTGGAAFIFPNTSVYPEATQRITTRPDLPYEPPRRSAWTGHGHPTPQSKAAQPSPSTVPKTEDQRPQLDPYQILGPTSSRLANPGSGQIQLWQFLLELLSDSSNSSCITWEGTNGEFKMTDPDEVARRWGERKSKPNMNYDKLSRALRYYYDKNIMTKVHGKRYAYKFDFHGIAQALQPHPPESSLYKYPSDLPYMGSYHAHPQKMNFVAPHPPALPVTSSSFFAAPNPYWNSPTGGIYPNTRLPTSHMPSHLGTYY
# How it was run: as §1
# [5] = biological target: ELF1 (Homo sapiens, UniProt P32519 1-619); conditions: protein: recombinant; tags: N-terminal GST; dsDNA, one strand shown
# How it was run: as §1
# [6] = biological target: T5, EHF (Homo sapiens, UniProt Q9NZC4 1-300); conditions: protein: recombinant; tags: N-terminal GST; dsDNA, one strand shown
# T5 sequence: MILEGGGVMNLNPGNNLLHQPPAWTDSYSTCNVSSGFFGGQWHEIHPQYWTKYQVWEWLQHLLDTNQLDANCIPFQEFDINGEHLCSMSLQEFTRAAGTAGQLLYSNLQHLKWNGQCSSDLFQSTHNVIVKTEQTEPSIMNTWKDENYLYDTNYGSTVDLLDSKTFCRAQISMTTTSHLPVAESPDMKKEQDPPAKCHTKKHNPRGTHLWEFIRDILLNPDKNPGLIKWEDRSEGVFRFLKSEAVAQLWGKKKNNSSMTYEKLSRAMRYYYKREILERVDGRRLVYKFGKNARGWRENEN
# How it was run: as §1
# [7] = biological target: SPI1 (Homo sapiens, UniProt P17947 1-270); conditions: protein: recombinant; tags: N-terminal GST; dsDNA, one strand shown
# How it was run: as §1
# [8] = biological target: SPIB (Homo sapiens, UniProt Q01892 1-262); conditions: protein: recombinant; tags: N-terminal GST; dsDNA, one strand shown
# How it was run: as §1
# [9] = biological target: T6, ELK3 (Homo sapiens, UniProt P41970 1-407); conditions: protein: recombinant; tags: N-terminal GST; dsDNA, one strand shown
# T6 sequence: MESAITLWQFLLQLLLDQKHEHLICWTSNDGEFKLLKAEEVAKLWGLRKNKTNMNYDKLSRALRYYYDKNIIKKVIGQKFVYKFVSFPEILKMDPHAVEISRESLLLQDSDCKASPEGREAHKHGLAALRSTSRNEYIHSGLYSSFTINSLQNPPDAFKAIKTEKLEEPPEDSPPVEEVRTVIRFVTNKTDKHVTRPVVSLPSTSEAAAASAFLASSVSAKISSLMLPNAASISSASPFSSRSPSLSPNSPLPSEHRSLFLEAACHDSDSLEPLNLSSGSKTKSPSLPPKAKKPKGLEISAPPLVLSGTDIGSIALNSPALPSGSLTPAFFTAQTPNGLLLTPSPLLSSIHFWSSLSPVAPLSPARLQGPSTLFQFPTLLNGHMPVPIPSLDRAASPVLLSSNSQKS
# How it was run: as §1
# [10] = biological target: T7, FEV (Homo sapiens, UniProt Q99581 1-238); conditions: protein: recombinant; tags: N-terminal GST; dsDNA, one strand shown
# T7 sequence: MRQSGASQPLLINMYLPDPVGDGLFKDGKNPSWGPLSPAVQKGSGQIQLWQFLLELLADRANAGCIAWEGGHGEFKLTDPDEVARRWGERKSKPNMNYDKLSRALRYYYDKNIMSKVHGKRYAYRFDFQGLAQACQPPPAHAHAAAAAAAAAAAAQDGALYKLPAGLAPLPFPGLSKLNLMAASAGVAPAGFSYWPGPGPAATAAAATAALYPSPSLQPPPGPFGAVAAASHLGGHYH
# How it was run: as §1
# [11] = biological target: ETV5 (Homo sapiens, UniProt P41161 1-510); conditions: protein: recombinant; tags: N-terminal GST; dsDNA, one strand shown
# How it was run: as §1
# [12] = biological target: HSF1 (Homo sapiens, UniProt Q00613 1-529); conditions: protein: recombinant; tags: N-terminal GST; chain copies: 3; dsDNA, one strand shown
# How it was run: as §1
# [13] = biological target: T8, SPIC (Homo sapiens, UniProt Q8N5J4 1-248); conditions: protein: recombinant; tags: N-terminal GST; dsDNA, one strand shown
# T8 sequence: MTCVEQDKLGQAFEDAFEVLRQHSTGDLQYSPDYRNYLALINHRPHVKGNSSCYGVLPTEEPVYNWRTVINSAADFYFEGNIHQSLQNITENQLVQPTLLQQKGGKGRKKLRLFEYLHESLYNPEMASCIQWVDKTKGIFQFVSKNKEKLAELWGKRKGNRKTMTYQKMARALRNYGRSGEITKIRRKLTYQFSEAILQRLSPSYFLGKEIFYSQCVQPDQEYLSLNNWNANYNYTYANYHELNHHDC
# How it was run: as §1
# [14] = biological target: ELF4 (Homo sapiens, UniProt Q99607 1-663); conditions: protein: recombinant; tags: N-terminal GST; dsDNA, one strand shown
# How it was run: as §1
# [15] = biological target: T9, ELK4 (Homo sapiens, UniProt P28324-2 1-405); conditions: protein: recombinant; tags: N-terminal GST; dsDNA, one strand shown
# T9 sequence: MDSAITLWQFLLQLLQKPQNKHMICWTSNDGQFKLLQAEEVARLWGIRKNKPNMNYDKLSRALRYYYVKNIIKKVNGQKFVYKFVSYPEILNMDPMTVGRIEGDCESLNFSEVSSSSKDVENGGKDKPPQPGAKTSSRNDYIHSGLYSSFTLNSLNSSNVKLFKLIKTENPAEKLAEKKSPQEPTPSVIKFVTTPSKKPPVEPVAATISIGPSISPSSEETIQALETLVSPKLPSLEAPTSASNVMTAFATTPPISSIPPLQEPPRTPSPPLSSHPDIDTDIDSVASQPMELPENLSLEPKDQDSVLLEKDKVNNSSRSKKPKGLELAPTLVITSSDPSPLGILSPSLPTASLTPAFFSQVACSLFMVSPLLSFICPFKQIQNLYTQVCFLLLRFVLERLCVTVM
# How it was run: as §1
# [16] = biological target: T10, ETV2 (Homo sapiens, UniProt O00321 1-342); conditions: protein: recombinant; tags: N-terminal GST; dsDNA, one strand shown
# T10 sequence: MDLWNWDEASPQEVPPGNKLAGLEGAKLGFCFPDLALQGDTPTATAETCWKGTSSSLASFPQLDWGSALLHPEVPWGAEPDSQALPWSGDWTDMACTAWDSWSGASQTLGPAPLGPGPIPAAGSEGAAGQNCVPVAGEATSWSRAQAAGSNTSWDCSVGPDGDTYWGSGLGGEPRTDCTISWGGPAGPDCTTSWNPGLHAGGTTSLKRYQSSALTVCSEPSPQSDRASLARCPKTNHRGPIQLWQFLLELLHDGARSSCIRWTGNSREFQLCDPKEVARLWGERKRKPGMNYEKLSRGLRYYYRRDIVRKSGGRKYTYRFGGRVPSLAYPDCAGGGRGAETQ
# How it was run: as §1
# [17] = biological target: T11, ELF3 (Homo sapiens, UniProt P78545 1-371); conditions: protein: recombinant; tags: N-terminal GST; dsDNA, one strand shown
# T11 sequence: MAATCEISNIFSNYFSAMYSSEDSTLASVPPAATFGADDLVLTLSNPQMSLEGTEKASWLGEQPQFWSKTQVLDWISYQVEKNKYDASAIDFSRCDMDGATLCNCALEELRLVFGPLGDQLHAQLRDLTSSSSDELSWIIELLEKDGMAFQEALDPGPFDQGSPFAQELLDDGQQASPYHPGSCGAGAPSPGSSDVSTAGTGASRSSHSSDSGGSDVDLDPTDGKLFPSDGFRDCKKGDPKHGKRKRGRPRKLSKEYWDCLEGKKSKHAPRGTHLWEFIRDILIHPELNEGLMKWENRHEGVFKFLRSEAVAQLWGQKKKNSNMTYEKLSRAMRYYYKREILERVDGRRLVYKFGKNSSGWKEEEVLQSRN
# How it was run: as §1
# [18] = biological target: CRX (Homo sapiens, UniProt O43186 1-299); conditions: protein: recombinant; tags: N-terminal GST; dsDNA, one strand shown
# How it was run: as §1
# [19] = biological target: ETV1 (Homo sapiens, UniProt P50549 1-477); conditions: protein: recombinant; tags: N-terminal GST; dsDNA, one strand shown
# How it was run: as §1
# Sequence of SPIB (Q01892 whole entry): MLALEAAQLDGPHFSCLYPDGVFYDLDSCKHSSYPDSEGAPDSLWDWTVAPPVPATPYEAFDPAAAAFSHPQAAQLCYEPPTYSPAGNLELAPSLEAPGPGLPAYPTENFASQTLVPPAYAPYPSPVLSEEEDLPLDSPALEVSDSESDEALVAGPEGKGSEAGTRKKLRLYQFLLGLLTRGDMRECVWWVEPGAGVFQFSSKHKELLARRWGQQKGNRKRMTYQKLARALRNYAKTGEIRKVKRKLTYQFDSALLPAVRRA
# Sequence of ETV1 (P50549 whole entry): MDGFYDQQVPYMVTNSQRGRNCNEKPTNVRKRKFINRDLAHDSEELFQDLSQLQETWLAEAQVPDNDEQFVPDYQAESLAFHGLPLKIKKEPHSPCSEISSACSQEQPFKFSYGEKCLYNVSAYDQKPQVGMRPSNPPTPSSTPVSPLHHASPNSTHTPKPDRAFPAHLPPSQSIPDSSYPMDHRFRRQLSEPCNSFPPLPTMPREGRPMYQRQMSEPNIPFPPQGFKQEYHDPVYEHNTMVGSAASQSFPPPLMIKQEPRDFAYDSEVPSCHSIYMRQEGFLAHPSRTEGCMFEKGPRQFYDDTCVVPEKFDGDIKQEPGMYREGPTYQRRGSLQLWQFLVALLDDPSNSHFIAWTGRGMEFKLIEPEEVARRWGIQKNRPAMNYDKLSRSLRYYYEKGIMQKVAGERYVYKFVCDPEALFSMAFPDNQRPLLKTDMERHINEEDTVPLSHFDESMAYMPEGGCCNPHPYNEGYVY
# Sequence of ELF4 (Q99607 whole entry): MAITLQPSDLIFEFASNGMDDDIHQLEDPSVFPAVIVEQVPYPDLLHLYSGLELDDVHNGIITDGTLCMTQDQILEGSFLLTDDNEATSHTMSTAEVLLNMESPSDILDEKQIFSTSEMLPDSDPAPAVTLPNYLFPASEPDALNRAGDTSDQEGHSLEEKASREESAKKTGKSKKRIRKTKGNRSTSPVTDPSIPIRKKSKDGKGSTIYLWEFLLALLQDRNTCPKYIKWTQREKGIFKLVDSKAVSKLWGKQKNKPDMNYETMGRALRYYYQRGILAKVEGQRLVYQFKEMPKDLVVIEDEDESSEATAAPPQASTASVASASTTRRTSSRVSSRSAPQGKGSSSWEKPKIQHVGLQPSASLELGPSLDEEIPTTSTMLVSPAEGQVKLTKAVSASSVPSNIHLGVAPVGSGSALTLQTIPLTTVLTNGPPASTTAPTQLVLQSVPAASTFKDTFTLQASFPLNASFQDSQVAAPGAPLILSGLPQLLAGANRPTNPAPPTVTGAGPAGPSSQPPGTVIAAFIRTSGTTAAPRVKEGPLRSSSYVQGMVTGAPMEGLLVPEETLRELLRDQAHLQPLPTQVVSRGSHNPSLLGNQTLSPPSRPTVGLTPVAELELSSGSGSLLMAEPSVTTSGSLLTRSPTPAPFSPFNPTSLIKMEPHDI
# Sequence of CRX (O43186 whole entry): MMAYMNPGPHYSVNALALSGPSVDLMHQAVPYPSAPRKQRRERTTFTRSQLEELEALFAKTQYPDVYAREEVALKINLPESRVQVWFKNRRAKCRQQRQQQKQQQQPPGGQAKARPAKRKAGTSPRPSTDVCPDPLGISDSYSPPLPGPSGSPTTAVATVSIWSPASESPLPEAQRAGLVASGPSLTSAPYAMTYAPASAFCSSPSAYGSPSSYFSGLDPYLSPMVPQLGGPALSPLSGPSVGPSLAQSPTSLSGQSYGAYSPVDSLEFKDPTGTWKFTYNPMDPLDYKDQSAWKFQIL
# Sequence of ELF1 (P32519 whole entry): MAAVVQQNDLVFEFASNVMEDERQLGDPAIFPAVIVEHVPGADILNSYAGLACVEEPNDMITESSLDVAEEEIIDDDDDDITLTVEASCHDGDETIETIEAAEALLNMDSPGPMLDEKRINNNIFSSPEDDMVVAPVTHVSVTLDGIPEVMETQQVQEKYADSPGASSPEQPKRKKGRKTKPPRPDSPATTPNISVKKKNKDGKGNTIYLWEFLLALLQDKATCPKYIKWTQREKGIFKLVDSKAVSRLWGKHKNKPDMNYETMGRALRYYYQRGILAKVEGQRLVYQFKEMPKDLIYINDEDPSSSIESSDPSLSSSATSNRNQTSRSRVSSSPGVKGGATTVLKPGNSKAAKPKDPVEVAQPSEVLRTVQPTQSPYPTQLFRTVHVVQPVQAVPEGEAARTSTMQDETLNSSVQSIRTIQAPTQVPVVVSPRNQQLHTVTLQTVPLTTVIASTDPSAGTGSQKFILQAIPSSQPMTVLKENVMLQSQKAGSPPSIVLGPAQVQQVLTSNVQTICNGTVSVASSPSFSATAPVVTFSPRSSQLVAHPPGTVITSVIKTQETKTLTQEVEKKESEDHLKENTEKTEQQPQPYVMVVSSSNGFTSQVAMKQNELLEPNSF
# Sequence of HSF1 (Q00613 whole entry): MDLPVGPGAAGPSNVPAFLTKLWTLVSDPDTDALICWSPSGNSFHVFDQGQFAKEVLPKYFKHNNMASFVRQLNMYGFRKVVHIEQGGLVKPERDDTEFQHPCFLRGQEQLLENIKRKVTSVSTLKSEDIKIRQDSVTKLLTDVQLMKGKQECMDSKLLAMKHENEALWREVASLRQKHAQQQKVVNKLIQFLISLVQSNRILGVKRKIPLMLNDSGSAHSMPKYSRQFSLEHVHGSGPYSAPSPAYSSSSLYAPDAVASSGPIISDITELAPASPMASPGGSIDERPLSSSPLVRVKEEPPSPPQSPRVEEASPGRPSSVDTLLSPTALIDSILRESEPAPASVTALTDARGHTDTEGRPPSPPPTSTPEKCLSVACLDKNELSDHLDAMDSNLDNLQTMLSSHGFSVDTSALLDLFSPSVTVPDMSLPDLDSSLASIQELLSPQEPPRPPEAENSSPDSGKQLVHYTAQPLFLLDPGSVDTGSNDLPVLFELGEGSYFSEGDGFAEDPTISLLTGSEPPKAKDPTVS
# Sequence of ETV5 (P41161 whole entry): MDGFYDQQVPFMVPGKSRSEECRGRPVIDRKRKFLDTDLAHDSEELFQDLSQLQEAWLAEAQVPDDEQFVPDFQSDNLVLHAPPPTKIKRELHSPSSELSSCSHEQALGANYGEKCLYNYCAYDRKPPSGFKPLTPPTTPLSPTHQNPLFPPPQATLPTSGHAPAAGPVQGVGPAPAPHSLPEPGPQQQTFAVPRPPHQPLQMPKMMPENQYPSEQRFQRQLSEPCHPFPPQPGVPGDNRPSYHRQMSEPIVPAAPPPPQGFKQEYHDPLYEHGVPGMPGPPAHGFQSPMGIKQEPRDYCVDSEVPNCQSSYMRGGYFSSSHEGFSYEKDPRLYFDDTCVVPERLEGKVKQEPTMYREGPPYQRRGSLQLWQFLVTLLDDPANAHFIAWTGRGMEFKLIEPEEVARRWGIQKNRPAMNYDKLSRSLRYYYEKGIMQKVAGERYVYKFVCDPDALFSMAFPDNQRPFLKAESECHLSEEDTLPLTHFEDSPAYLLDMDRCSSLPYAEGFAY
sequence,measurement,setting,value
TTGTGC,binding signal,[1],"1.28 fold enrichment (6-mer frequency, TF over GST control)"
same,binding signal,[2],"1.25 fold enrichment (6-mer frequency, TF over GST control)"
same,binding signal,[3],"1.27 fold enrichment (6-mer frequency, TF over GST control)"
same,binding signal,[4],"1.23 fold enrichment (6-mer frequency, TF over GST control)"
same,binding signal,[5],"1.14 fold enrichment (6-mer frequency, TF over GST control)"
same,binding signal,[6],"1.21 fold enrichment (6-mer frequency, TF over GST control)"
same,binding signal,[7],"1.18 fold enrichment (6-mer frequency, TF over GST control)"
same,binding signal,[8],"1.1 fold enrichment (6-mer frequency, TF over GST control)"
same,binding signal,[9],"1.21 fold enrichment (6-mer frequency, TF over GST control)"
same,binding signal,[10],"1.18 fold enrichment (6-mer frequency, TF over GST control)"
same,binding signal,[11],"1.17 fold enrichment (6-mer frequency, TF over GST control)"
same,binding signal,[12],"1.07 fold enrichment (6-mer frequency, TF over GST control)"
same,binding signal,[13],"1.37 fold enrichment (6-mer frequency, TF over GST control)"
same,binding signal,[14],"1.13 fold enrichment (6-mer frequency, TF over GST control)"
same,binding signal,[15],"1.23 fold enrichment (6-mer frequency, TF over GST control)"
same,binding signal,[16],"1.23 fold enrichment (6-mer frequency, TF over GST control)"
same,binding signal,[17],"1.24 fold enrichment (6-mer frequency, TF over GST control)"
same,binding signal,[18],"1.09 fold enrichment (6-mer frequency, TF over GST control)"
same,binding signal,[19],"1.09 fold enrichment (6-mer frequency, TF over GST control)"
